Inconclusive results are not listed. Calls of active or inactive are those of the source. Unless noted, calls follow the shape of the full dose curve.
What was measured:
[1] = biological target: Gonadotropin-releasing hormone receptor (Homo sapiens) (UniProt P30968); test: Human gonadotropin-releasing hormone receptor (GnRHR) small molecule agonists, calcium flux assay in GnRHR-HEK293 cells (AID 1920063); also: nearly all actives have a fitted effect of over 35% in size
Procedure, shortened: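 We seeded human GnRHR-expressing HEK293 cells for 18 hours, loaded them with calcium dye for an hour at 37 C, added test compounds, and recorded fluorescence intensity kinetically for three minutes.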

[2] = G protein-coupled receptor (GPCR) small molecule agonists, calcium flux assay: HEK293 wild type cell line counter screen (AID 1920065)
Procedure, shortened: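 Calcium-sensitive dye, loaded 1 h at 37 C into cells cultured 18 h, reports compound-evoked calcium release as fluorescence (Ex/Em 480/540), measured over 3 min. Agonist mode; 15-point titrations, triplicate.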

[3] = p53 small molecule agonists, cell-based qHTS assay with human liver microsomes (AID 1963577)
Procedure, shortened: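 Cells carrying a p53-responsive bla reporter were rested 5 h (37 C, 5% CO2) before compound transfer. Human liver microsomes plus NADPH, 0.5 mg/mL final apiece, supplied metabolism during the 16 h 37 C exposure.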

[4] = p53 small molecule agonists, cell-based qHTS assay with rat liver microsomes (AID 1963578)
Procedure, shortened: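 Fluorescence from a beta-lactamase reporter under a p53 response element was measured after cells had been incubated 16 h at 37 C with test compound and rat liver microsomes plus NADPH (0.5 mg/mL final each).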

[5] = p53 small molecule agonists, cell-based qHTS assay with human liver microsomes: qHTS cell viability counter screen (AID 1963579); also: nearly all actives have a fitted effect of over 45% in size; also: potency is read from the fitted curve at half-maximal effect
Procedure, shortened: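 Seed p53RE-bla cells at 4,000 per well; incubate 5 h at 37 C; add compound, human liver microsomes and NADPH; incubate 16 h at 37 C; add CellTiter-Glo; after 30 min at room temperature, read luminescence.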

[6] = p53 small molecule agonists, cell-based qHTS assay with rat liver microsomes: qHTS cell viability counter screen (AID 1963580); also: nearly all actives have a fitted effect of over 45% in size; also: potency is read from the fitted curve at half-maximal effect
Procedure, shortened: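 HCT-116 p53RE-bla, 4,000 cells/well, 5 h pre-incubation; cpd + rat liver microsomes 0.5 mg/mL + NADPH 0.5 mg/mL (final); 16 h, 37 C; CellTiter-Glo, 30 min RT; luminescence.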

[7] = p53 small molecule agonists, cell-based qHTS assay: qHTS cell viability counter screen (AID 1963581); also: nearly all actives have a fitted effect of over 45% in size; also: potency is read from the fitted curve at half-maximal effect
Procedure, shortened: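 Following 5 h attachment, HCT-116 p53RE-bla cells took up compound for 16 h at 37 C; the reporter was read with B/G FRET substrate (2 h RT), and viability then via CellTiter-Glo ATP luminescence.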

[8] = p53 small molecule agonists, cell-based qHTS assay (AID 1963582; active = well fitted activation curve with a large enough effect in the signal ratio in the repeat runs, not every such curve was filed as active; the % refers to the signal ratio)
Procedure, shortened: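 In this cell-based concentration-response screen, a p53 response element drives beta-lactamase; cells received DMSO-borne compounds after 5 h culture and were incubated a further 16 h before FRET substrate development.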

[9] = biological target: 5-hydroxytryptamine receptor 2A (Homo sapiens) (UniProt P28223); test: 5-hydroxytryptamine receptor 2A (HTR2A) small molecule agonists, cell-based qHTS assay (AID 1963587); also: nearly all actives have a fitted effect of over 30% in size; also: potency is read from the fitted curve at half-maximal effect
Procedure, shortened: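 Kinetic calcium-flux fluorescence (2 min, 1 sec intervals) after compound addition in agonist mode. HTR2A-CHO cells were cultured 18 h, then dye-loaded 1 h at 37 C.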

[10] = biological target: Muscarinic acetylcholine receptor M1 (Homo sapiens) (UniProt P11229); test: Cholinergic receptor muscarinic 1 (CHRM1) small molecule antagonists, cell-based qHTS assay (AID 1963588); also: nearly all actives have a fitted effect of over 40% in size; also: potency is read from the fitted curve at half-maximal effect
Procedure, shortened: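 CHRM1-CHO calcium-flux assay, antagonist mode. Cells were seeded 18 h, dye-loaded 1 h at 37 C and given compound for 5 min at RT, then acetylcholine was added at 50nM. FDSS fluorescence was read 3 min; 15 concentrations, three runs.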

[11] = biological target: Muscarinic acetylcholine receptor M1 (Homo sapiens) (UniProt P11229); test: Cholinergic receptor muscarinic 1 (CHRM1) small molecule agonists, cell-based qHTS assay (AID 1963589); also: nearly all actives have a fitted effect of over 35% in size
Procedure, shortened: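 Measures agonist-induced intracellular calcium rise. Stable human CHRM1 CHO line, 1 h dye load at 37 C, compounds from DMSO, kinetic fluorescence read.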

[12] = biological target: D(2) dopamine receptor (Homo sapiens) (UniProt P14416); test: Dopamine D2 receptor (DRD2) small molecule agonists, cell-based qHTS assay (AID 1963594); also: nearly all actives have a fitted effect of over 35% in size; also: potency is read from the fitted curve at half-maximal effect
Procedure, shortened: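 cAMP accumulation in DRD2-HEK293 cells measured by HTRF after 1 h detection; compounds added 10 min before NKH477 (200nM […]) forskolin-analogue stimulation, 30 min at room temperature, with Ro20-1724 present at 0.1 mM final.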

[13] = biological target: D(2) dopamine receptor (Homo sapiens) (UniProt P14416); test: Dopamine D2 receptor (DRD2) small molecule antagonists, cell-based qHTS assay (AID 1963595; active = well fitted inhibition curve with a large enough effect in the signal ratio in the repeat runs, with a control signal flat; the % refers to the signal ratio; also: potency is read from the fitted curve at half-maximal effect)
Procedure, shortened: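 Cells were plated and grown for 24 h at 37 °C. Ro20-1724 (0.1 mM final) went in first, then compound for 10 min. NKH477 (200 nM) with quinpirole (12 nM) followed for 30 min at RT, then HTRF detection reagents for 1 h.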

[14] = biological target: 5-hydroxytryptamine receptor 2A (Homo sapiens) (UniProt P28223); test: 5-hydroxytryptamine receptor 2A (HTR2A) small molecule antagonists, cell-based qHTS assay (AID 1963586); also: nearly all actives have a fitted effect of over 45% in size; also: potency is read from the fitted curve at half-maximal effect
Procedure, shortened: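 Antagonist-mode intracellular calcium assay: DOI (4 nM) added after 5 min compound pre-incubation at room temperature to dye-loaded HTR2A-CHO cells. Fluorescence followed for 3 min, sampled every second.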

[15] = biological target: KiSS-1 receptor (Homo sapiens) (UniProt Q969F8); test: Human kisspeptin (KISS1R) small molecule agonists, calcium flux assay in KISS1R-HEK293 cells (AID 1920064; active = well fitted activation curve with a large enough effect in the repeat runs)
Procedure, shortened: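 Kinetic calcium assay, 1 s sampling over 3 min at Ex/Em 480/540, in HEK293 cells engineered with human KISS1R; compounds delivered in DMSO after 1 h dye loading.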

[16] = cAMP Responsive Elements (CRE) small molecule agonists, cell-based qHTS assay (AID 1963590)
Procedure, shortened: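 A CRE-responsive beta-lactamase reporter in HEK 293T cells was used. Treatment ran 3 h at 37 C; detection used LiveBLAzer B/G FRET substrate for 2 h at room temperature.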

[17] = cAMP Responsive Elements (CRE) small molecule antagonists, cell-based qHTS assay (AID 1963591; active = well fitted inhibition curve with a large enough effect in the signal ratio in the repeat runs, not every such curve was filed as active; the % refers to the signal ratio)
Procedure, shortened: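 HEK293T cells carrying a CRE-driven beta-lactamase reporter receive compound and NKH477 (0.25 uM final) for 3 h. Fluorescence from LiveBLAzer B/G FRET substrate is read after 2 h at room temperature.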

[18] = biological target: Beta-2 adrenergic receptor (Homo sapiens) (UniProt P07550); test: Adrenergic beta2 receptor (ADRB2) small molecule antagonists, cell-based qHTS assay (AID 1963592); also: series mostly up to about 92 µM; nearly all actives have a fitted effect of over 50% in size
Procedure, shortened: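 Cells (CHO, stable ADRB2 overexpression) incubated 18-20hr at 37C; compounds added from DMSO; agonist mix (1nM isoproterenol, 100uM IBMX, 25uM Ro-20-1724) added; 0.5hr RT; d2-cAMP and anti-cAMP-cryptate added; 1hr RT; 665/615 nm read.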

[19] = biological target: Beta-2 adrenergic receptor (Homo sapiens) (UniProt P07550); test: Adrenergic beta2 receptor (ADRB2) small molecule agonists, cell-based qHTS assay (AID 1963593);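 also: CHO cells stably overexpressing human ADRB2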
Procedure, shortened: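 CHO cells stably over-expressing ADRB2 were plated overnight at 37C, then dosed with compounds plus a stimulation mix containing 100uM IBMX and 25uM Ro-20-1724 for 0.5hr at room temperature. cAMP was measured by HTRF competition, 1hr.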

Measured: Potency

Muscarinic acetylcholine receptor M1 (Homo sapiens), sequence (P11229 whole entry, looked up): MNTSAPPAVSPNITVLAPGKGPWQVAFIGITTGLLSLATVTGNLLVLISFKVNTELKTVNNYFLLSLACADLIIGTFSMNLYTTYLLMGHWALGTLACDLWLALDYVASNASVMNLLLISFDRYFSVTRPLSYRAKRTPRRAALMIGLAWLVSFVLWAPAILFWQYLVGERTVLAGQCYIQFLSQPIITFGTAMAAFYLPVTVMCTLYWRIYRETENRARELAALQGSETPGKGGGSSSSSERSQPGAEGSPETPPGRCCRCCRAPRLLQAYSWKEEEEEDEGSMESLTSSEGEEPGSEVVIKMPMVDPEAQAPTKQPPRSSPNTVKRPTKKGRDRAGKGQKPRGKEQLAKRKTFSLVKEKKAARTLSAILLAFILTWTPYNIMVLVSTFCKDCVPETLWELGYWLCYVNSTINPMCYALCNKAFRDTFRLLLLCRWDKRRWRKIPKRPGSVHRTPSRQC
5-hydroxytryptamine receptor 2A (Homo sapiens), sequence (P28223 whole entry, looked up): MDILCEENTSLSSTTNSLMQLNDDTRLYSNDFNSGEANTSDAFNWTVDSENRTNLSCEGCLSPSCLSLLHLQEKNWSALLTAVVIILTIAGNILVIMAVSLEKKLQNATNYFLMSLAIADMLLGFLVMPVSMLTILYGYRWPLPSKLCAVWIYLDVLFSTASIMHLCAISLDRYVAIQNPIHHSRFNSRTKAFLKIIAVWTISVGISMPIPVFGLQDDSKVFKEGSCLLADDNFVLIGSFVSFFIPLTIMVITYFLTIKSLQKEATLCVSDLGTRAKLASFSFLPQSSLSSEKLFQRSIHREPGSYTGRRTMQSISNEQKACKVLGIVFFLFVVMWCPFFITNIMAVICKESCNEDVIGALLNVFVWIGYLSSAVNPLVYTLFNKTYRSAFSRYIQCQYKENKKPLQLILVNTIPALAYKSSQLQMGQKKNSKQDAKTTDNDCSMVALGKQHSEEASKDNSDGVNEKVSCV
D(2) dopamine receptor (Homo sapiens), sequence (P14416 whole entry, looked up): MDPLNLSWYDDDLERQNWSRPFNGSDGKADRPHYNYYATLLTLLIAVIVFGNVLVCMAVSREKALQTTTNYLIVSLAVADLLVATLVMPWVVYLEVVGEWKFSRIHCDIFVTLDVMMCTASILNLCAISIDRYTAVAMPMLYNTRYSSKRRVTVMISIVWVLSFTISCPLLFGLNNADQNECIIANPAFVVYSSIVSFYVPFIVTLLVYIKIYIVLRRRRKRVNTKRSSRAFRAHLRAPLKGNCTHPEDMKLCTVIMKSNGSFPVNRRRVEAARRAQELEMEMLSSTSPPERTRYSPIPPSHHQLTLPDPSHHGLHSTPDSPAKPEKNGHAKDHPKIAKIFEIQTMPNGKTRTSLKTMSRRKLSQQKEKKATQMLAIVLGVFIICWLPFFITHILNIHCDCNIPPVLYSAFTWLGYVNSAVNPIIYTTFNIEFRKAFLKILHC
Beta-2 adrenergic receptor (Homo sapiens), sequence (P07550 whole entry, looked up): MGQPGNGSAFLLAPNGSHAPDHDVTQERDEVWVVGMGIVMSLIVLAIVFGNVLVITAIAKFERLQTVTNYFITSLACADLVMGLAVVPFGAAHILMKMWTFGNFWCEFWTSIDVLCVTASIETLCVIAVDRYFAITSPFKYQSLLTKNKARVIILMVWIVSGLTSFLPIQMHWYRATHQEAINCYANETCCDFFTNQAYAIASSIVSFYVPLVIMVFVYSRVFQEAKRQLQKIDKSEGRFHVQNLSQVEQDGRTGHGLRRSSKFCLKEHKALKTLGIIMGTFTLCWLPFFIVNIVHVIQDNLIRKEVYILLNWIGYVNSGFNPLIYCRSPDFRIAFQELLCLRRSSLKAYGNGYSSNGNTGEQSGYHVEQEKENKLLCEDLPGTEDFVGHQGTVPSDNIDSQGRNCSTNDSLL
Gonadotropin-releasing hormone receptor (Homo sapiens), sequence (P30968 whole entry, looked up): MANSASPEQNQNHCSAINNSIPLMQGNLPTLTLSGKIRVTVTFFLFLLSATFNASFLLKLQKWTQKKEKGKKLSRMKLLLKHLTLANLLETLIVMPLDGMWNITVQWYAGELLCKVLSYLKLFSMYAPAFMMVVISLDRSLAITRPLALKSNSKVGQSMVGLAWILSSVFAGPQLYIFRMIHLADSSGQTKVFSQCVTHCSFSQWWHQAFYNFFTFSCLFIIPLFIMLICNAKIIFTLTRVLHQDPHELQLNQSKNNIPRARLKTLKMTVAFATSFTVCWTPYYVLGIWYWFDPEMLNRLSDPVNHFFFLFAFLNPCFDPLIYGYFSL
KiSS-1 receptor (Homo sapiens), sequence (Q969F8 whole entry, looked up): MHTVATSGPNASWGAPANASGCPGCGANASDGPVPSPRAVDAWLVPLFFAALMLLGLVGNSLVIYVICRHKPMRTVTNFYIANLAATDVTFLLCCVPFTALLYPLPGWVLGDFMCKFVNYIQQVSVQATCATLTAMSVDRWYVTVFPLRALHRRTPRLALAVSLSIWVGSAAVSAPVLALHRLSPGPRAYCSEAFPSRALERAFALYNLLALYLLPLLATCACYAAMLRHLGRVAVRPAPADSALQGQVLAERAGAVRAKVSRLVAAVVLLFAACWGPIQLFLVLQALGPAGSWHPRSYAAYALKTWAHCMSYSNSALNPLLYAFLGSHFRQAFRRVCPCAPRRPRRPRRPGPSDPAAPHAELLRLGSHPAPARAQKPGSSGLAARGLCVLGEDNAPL

CN1CCN(CCCN2c3ccccc3Sc3ccc(S(=O)(=O)N(C)C)cc32)CC1
active: [10] 5.16 µM | [13] 0.0473 µM
not listed: [14] | [15] | [16] | [17] | [18] | [19]
inactive: all other assays above

Nc1ccc(N)c([N+](=O)[O-])c1
inactive: [14] | [11]

CCC(C)(CN(C)C)OC(=O)c1ccccc1 (stereo not given)
not listed: [1] | [6] | [8]
inactive: all other assays above

Oc1cc2ccccc2c2ccccc12
active: [5] 10.2 µM | [6] 6.46 µM | [7] 10.2 µM | [13] 30.6 µM
inactive: [15] | [2] | [14] | [9] | [10] | [11] | [18]

O=c1[nH]nc(-c2ccc([N+](=O)[O-])o2)o1
not listed: [15] | [16] | [17] | [19]
inactive: all other assays above

CS(=O)(=O)c1ccc([C@@H](CC2CCCC2)C(=O)Nc2cnccn2)cc1Cl
inactive: [9] | [10] | [11] | [19] | [12] | [13]

CNCC[C@H](Oc1cccc2ccccc12)c1cccs1
inactive: [2] | [4] | [5] | [6] | [7] | [11] | [16] | [17] | [13]

C=C(C)C(=O)OCC(O)COc1ccc(C(C)(C)c2ccc(OCC(O)COC(=O)C(=C)C)cc2)cc1 (stereo not given)
inactive: [1] | [2] | [4] | [6] | [7] | [9] | [10] | [11] | [12] | [13]

CN1[C@@H]2CC[C@@H]1CC(OC(=O)C(CO)c1ccccc1)C2 (stereo not given in full)
inactive: [15] | [2] | [16] | [17] | [18] | [12] | [13]

Cc1c(C)n(Cc2ccccc2)c2ccc(C(=O)OCCN(C)C)cc12
active: [14] 16.3 µM | [13] 33.5 µM
not listed: [7] | [8] | [9] | [15] | [17] | [19]
inactive: all other assays above

O=C1Cc2ccccc2C1
inactive: [14] | [9] | [10] | [11] | [18] | [12] | [13]

c1ccc(-c2ccccc2-c2ccccc2)cc1
not listed: [1] | [5] | [6] | [7] | [16] | [17]
inactive: all other assays above

CCCCNC(=S)NCCCC
not listed: [1] | [8] | [9] | [14] | [17] | [18]
inactive: all other assays above

Nc1ccc(N=Nc2ccccc2)c(N)c1
active: [14] 1.64 µM | [10] 23.2 µM
not listed: [1] | [12] | [13] | [18] | [19]
inactive: all other assays above

O=C(c1ccccc1)c1ccccc1
not listed: [3] | [4] | [5] | [6] | [15]
inactive: all other assays above

CCCCCCCC1CCC(=O)O1 (stereo not given)
inactive: [14] | [9] | [10] | [11] | [18] | [19] | [13]

CO[C@]1(NC(=O)CSC(F)F)C(=O)N2C(C(=O)O)=C(CSc3nnnn3CCO)CO[C@H]21
not listed: [3] | [7] | [13] | [15]
inactive: all other assays above

CCCC(=O)Nc1ccc(OCC(O)CNC(C)C)c(C(C)=O)c1 (stereo not given)
inactive: [15] | [2] | [7] | [16] | [17] | [13]
active: [12] 18.8 µM

COC(=O)[C@H]1[C@H]2C[C@@H]3c4[nH]c5cc(OC)ccc5c4CCN3C[C@H]2C[C@@H](OC(=O)/C=C/c2ccc(O)c(OC)c2)[C@@H]1OC
inactive: [15] | [2] | [4] | [5] | [14] | [10] | [12]
active: [9] 19 µM
